Results as given in PubChem BioAssay AID588458 (Sanford-Burnham Center for Chemical Genomics, 2011).
Screen size: about 360,000 compounds; about 3,000 (0.83%) were called active. No stated cut-off is given here; in the data, active means inhibition above about 50%; inactive means the rest. For the sample, actives were picked, then their nearest neighbours and some compounds at random.

Each molecule was assayed against DNA (cytosine-5)-methyltransferase 1 (Homo sapiens) (UniProt P26358) (assay: inhibition of DNA methyltransferase DNMT1 – biochemical, molecular beacon, fluorescence, HinP1I cleavage, uHTS, primary screen (AID 588458)). Conditions: at 10 µM, stronger effect = higher value.
Chain of DNA (cytosine-5)-methyltransferase 1 (Homo sapiens) (P26358 504-1616 limits assumed): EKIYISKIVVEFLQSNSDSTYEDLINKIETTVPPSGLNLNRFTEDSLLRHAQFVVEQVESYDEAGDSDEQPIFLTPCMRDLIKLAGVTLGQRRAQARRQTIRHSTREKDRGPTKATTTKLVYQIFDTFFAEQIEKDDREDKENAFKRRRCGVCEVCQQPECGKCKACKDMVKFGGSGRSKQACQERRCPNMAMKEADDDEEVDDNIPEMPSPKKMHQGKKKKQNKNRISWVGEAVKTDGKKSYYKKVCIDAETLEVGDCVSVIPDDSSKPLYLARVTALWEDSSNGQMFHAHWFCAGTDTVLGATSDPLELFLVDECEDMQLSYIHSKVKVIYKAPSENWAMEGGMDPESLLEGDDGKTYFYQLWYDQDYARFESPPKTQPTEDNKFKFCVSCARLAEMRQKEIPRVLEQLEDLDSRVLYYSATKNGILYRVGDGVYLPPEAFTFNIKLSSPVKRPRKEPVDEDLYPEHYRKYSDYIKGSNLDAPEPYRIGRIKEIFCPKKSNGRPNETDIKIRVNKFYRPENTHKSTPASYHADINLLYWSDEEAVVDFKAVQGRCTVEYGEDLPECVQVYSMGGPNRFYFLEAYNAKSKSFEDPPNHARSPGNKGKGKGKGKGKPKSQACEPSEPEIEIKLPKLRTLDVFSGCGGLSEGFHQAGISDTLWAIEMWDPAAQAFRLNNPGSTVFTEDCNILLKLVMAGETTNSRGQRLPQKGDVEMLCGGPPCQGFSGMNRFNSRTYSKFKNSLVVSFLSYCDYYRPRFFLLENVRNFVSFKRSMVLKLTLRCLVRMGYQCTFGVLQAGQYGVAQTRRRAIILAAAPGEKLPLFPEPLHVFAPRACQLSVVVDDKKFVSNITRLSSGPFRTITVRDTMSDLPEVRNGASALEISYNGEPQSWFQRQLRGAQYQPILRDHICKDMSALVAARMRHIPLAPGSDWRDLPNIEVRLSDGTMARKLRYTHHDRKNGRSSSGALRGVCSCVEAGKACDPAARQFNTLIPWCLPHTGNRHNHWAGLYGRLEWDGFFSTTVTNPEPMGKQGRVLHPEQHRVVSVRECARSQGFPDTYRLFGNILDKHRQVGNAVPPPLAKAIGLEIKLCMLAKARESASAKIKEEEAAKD

Inhibition (reported as % activation of signal), active:
COc1ccc2[nH]c(=O)c(-c3noc(-c4ccc(F)cc4)n3)cc2c1 95.2%
O=C(CCN1C(=O)C2C3C=CC(C3)C2C1=O)Nc1ccccc1F (centres undefined) 75.5%
C/C(=N\Nc1ccc(S(N)(=O)=O)cc1[N+](=O)[O-])c1cccs1 51%
C=CCn1c(=S)[nH]c2scc(-c3ccco3)c2c1=O 94.1%
O=C1/C(=C\c2ccc([N+](=O)[O-])cc2)CS(=O)(=O)C/C1=C/c1ccc([N+](=O)[O-])cc1 101%
COc1ccc(C(=O)OCC(=O)Nc2cccc(C(C)=O)c2)cc1OC 70.9%
c1coc(-c2nc3nc4ccccc4n3nc2-c2ccco2)c1 86.2%
Cc1nnc(N/N=C/c2cccs2)[nH]c1=O 56%
COC(=O)CCCCC1=CCC2C(=O)C=C(O)C2C1 (centres undefined) 92.7%
O=C1CSC(=S)N1/N=C/c1ccc(O)c([N+](=O)[O-])c1 76.8%
CCOC(=O)C(NC(=O)CC(C)C)(Nc1sc2c(c1C(N)=O)CCCC2)C(F)(F)F (centres undefined) 85.2%
N#Cc1ccccc1CN1C(=O)S/C(=C/c2cccn2-c2cccc(C(=O)O)c2)C1=O 102%
CN(CCOc1ccccc1)C(=O)c1cc(-c2ccco2)nc2ccccc12 72.3%
c1ccc(CSc2nnc(-c3ccco3)c(-c3ccco3)n2)cc1 113%
Cc1cc2nc(-c3ccco3)c(Cc3cccc(F)c3)n2c(C)c1Br 56.4%
CCOc1ccc(CN2CCC(n3nccc3NC(=O)C3CC3)CC2)cc1CO 55.5%
COc1ccc(/C=C2\SC(=N)N(c3ccc(F)cc3)C2=O)cc1 59%

Inhibition (reported as % activation of signal), inactive:
Cc1ccc2oc(=O)c3cnn(CC(=O)N4CCN(c5ccccn5)CC4)c3c2c1 2.52%
CCCCn1nnnc1C(c1cccc(OC)c1OC)N1CCN(C/C=C/c2ccccc2)CC1 (centres undefined) -2.12%
Nc1nc(NCc2ccccc2)n(-c2ccccc2)n1 -0.22%
O=C(Nc1cccc2cccnc12)c1ccc2sc([C@H]3C[C@H](O)[C@@H](CO)O3)nc2c1 -5.28%
O=C(N/N=C/c1cccc(OC(=O)c2ccc([N+](=O)[O-])cc2)c1)c1cccnc1 2.43%
CCOC(=O)c1ccn(S(=O)(=O)c2ccc(C)cc2)c1-c1ccccc1 0.08%
O=C(COC(=O)CSc1nnc(-c2ccc(Cl)cc2)o1)Nc1cc(Cl)cc(Cl)c1 3.58%
O=C(CN1C(=O)c2cccc3cccc1c23)Nc1ccccc1 6.37%
CC(C)(C)NC(=O)CSc1nnc(NC(=O)CCc2ccccc2)s1 -0.32%
CCOC(=O)c1sc(=NC(=O)/C=C/c2cccs2)n(C)c1C 10.1%
O=S(=O)(Nc1ccc2[nH]ncc2c1)c1ccccc1Cl -2.94%
O=C(COC(=O)Cc1ccc(Cl)cc1Cl)NCc1ccco1 -2.23%
Cc1ccc2c(CC(=O)NCc3cccs3)coc2c1 7.02%
O=C(CCN1C(=O)C2C3CCC(C3)C2C1=O)Nc1ccc(Cl)cc1Cl (centres undefined) -0.32%
CC(C)CCSc1ncnc2c1oc1nc3c(cc12)COC(C)(C)C3 0.16%
CN(C)CC(C)(C)CNC(=O)c1cc(Br)cc(Br)c1O -5.18%
C=CCC[C@H](Cc1ccc(F)cc1)C(=O)OC[C@@H](Cc1c[nH]c2ccccc12)NC(=O)[C@H](CC=C)CC(=O)N[C@H](CO)Cc1ccccc1 4.02%
COC(=O)C1=C(C)NC(=S)NC1c1ccc(OCC(=O)N2CC(C)OC(C)C2)c(OC)c1 (centres undefined) -3.49%
Cc1cccc(C)c1OCCN1CCOCC1 0.32%
O=C(c1ccc(Cl)cc1)n1cnc2ccccc21 8.27%
O=C(COC(=O)c1ccc(S(=O)(=O)N2CCc3ccccc3C2)cc1)NC(=O)NCc1ccco1 4.21%
O=c1[nH]c(/C=C\c2cccc(C(F)(F)F)c2)nc(O)c1[N+](=O)[O-] 4.66%
COc1ccccc1C(CNC(=O)c1cccc(NS(=O)(=O)c2ccc(Br)cc2)c1)N(C)C (centres undefined) 2.12%
CCOc1ccc2[nH]c(=S)sc2c1 0.55%
CCOC(=O)C1CCCN(C(=O)c2ccc(C)c(F)c2)CC1 (centres undefined) 1.76%
CC(C)N=C1CCCC1C(=S)SSC(=S)C1CCCC1=NC(C)C (centres undefined) -10.8%
COc1cccc(CC(=O)N2CCCC(CCC(=O)N3CCN(c4ccccn4)CC3)C2)c1 (centres undefined) -0.42%
CC1(C)C2CC=C(/C=N/NC(=O)c3ccc(Cl)cc3)C1C2 (centres undefined) 2.7%
C=CCn1c(=NC(=O)c2cccs2)sc2cc(NC(C)=O)ccc21 27%
CN1CCN(C(=O)C(=O)c2cn(CC(=O)N3CCCC3)c3ccccc23)CC1 1.12%
O=C(CCN1CCc2ccccc2C(O)(c2ccccc2)C1)c1ccc2c(c1)OCCO2 (centres undefined) -2.82%
CS(=O)(=O)N(CC(=O)N1CCN(c2ccc(F)cc2)CC1)C1CCCCC1 0.1%
COc1ccc(C2=NOC3(CC(=O)N(c4ccc(Cl)cc4)C3=O)C2)c(OC)c1 (centres undefined) -6.34%
CCCNC(=O)C1(C)CCN1C(=O)Cc1ccc(-c2ccccc2)cc1 (centres undefined) -1.26%
O=C1CC(Cc2ccc(Cl)cc2)C(=O)N1c1cc(Cl)ccn1 (centres undefined) 1.99%
CSc1ccc(CNC(=O)C2(C)CCCN2C)cc1 (centres undefined) 9.6%
O=C1COc2ccc(NC(=O)N3CCN(c4ccc(F)cc4)CC3)cc2N1 -6.06%
CC(CO)N1CCS(=O)(=O)CC1 (centres undefined) 4.55%
CC(C)(C)c1ccc(S(=O)(=O)N2CCN(C(=O)c3ccc4c(c3)C(=O)N(Cc3ccncc3)C4=O)CC2)cc1 -1.88%
CCOC(=O)C/C(C)=N\Nc1ccc([N+](=O)[O-])cc1[N+](=O)[O-] 8.42%
COC(=O)c1ccccc1NC(=O)C1(S(=O)(=O)c2ccc(Cl)cc2)CC1 -0.08%
CN(Cc1cc2cc(F)ccc2[nH]1)Cc1nc(-c2cnccn2)no1 0.73%
COc1cccc(-c2cc3nc(NCc4ccccc4OC)n(C)c(=O)c3s2)c1 -11.8%
CC(C)(C)NC(=O)C(c1ccncc1)N(C(=O)CNC(=O)c1ccco1)c1ccc2c(c1)OCO2 (centres undefined) -1.68%
Cc1cnc(CN(C)C(=O)C2CCC(=O)N(CCc3cccc(F)c3)C2)[nH]1 (centres undefined) 1.88%
Cc1nc2sc(C(c3ccco3)N3CCC4(CC3)OCCO4)c(O)n2n1 (centres undefined) -3.42%
O=C(NCc1cccs1)c1cc(-c2ccccn2)nc2ccc(Br)cc12 18.8%
O=C(CN1CCN(c2ncccn2)CC1)Nc1ccccc1C(F)(F)F 1.55%
CC(Sc1cccc[n+]1[O-])C(=O)Nc1cccc(S(=O)(=O)N2CCOCC2)c1 (centres undefined) 1.02%
COc1ccc(N2C(=O)CNC2=S)cc1 0.19%
CC(C)c1cc(C(=O)N/N=C/c2ccoc2)c(O)c(C(C)C)c1 13.8%
CCCCN1C(=O)/C(=C/C=C2/C=Cc3ccccc3N2CC)SC1=S 3.13%
Cc1ccc(N2C(=O)CC(Nc3cccc4ccccc34)C2=O)cc1 (centres undefined) -1.89%
COCCNC(=O)C1(C)CCCN(Cc2cccc(F)c2)C1 (centres undefined) -1.11%
COc1ccc(C)cc1NC(=O)CCCN1C(=O)NC(C)(C)C1=O 2.66%
Cc1cccc(C)c1NC(=O)C1(C)c2cccc[n+]2CC(=O)N1Cc1cccs1 (centres undefined) -3.99%
COc1ccccc1-c1oc2ccccc2c1C#CCCCCO -0.24%
N#Cc1c(NC(=O)CCCN2C(=O)c3ccccc3C2=O)oc(-c2ccccc2)c1-c1ccccc1 -7.82%
CC(C)Nc1nnc(SCC(=O)c2c[nH]c3ccccc23)s1 -9.78%
CCOC(=O)c1c(NC(=O)CSc2nccc(=O)[nH]2)sc(C)c1C 0.32%
Nc1ncnc(Nc2cccc(Cl)c2Cl)n1 0.57%
CCN1CC=C2C(C#N)=C(N)C(C#N)(C#N)[C@H](c3ccoc3)[C@H]2C1 0.41%
